The record followed here is PubChem BioAssay (Tox21).

Molecules are shown by their SMILES. Inconclusive results are not listed. Where a call stands in place of a potency, no number is given. Unmarked numbers belong to inactive results. Activity calls are given as the source filed them. The call rests on the fitted dose curve; in most records, active means well fitted activation curve with a large enough effect in the repeat runs; inconclusive means weak or mixed curves; inactive means flat fitted curve, though single readings scatter.
Potency means the concentration at half of the fitted maximal effect.

This assay is described as follows: A CellTox Green Cytotoxicity Assay to monitor cytotoxicity in HEK293 cells - 24 hour (AID 1224875). Further: nearly all actives have a fitted effect of over 45% in size. Particulars: CellTox Green fluorescence; series mostly up to 76.8 µM. An excerpt:
National Center for Advancing Translational Sciences [NCATS]
NIH Chemical Genomics Center [NCGC]
U.S. Environmental Protection Agency [EPA]
National Institutes of Environmental Health Sciences [NIEHS]
National Toxicology Program [NTP]
Cell-based models are critical for drug discovery. Determining the natural cytotoxic effects resulting from test compounds is an essential research activity. A CellTox Green Cytotoxicity Assay to monitor cytotoxicity in real time of continues cell culture during 40 hours of the compound treatment was used to screen Tox21 10K library compounds in Hek293 cells. CellTox Green Cytotoxicity Assay is a nonlytic, homogeneous, biofluorescent method to measure cytotoxicity in cell culture after experimental manipulation. The assay system uses a proprietary asymmetric cyanine dye that is excluded from viable cells but preferentially stains the dead cell's DNA. […] Viable cells produce no appreciable increases in fluorescence. Therefore, the fluorescence signal produced by the binding interaction with dead cell DNA is proportional to cytotoxicity.
The mixture of Hek293 cell suspension and reagents were dispensed at 600cells/6 ul/well in 1536-well tissue culture treated black solid bottom plates using a Multidrop dispenser. After the assay plates were incubated at a 37 C/5% CO2 incubator for 5 hours, 23 nL of compounds dissolved in DMSO, positive and negative controls was transferred to the assay plate by a pintool work station. The plates were incubated at 37 C for 40 hours. The fluorescence intensity were measured at 0h, 8h, 16h, 24h, 32h and 40h time points using ViewLux plate reader during compound treatment.
With `O=C(c1ccccc1)c1ccc(Cl)cc1`, the Potency entry was “inactive”.

With `CCC(C)(C)c1ccc(CC(C)CN2C[C@@H](C)O[C@@H](C)C2)cc1` (stereo not given in full), the Potency was 23.9 µM (active).

For the compound `N#CCCOCCC#N`, the Potency entry is “inactive”.

As for `CCCCC/C=C\C=C\C(=O)OCC`, the Potency entry was “inactive”.

As to `CCN(CC)c1ccc(N=Nc2ccccc2)cc1`, the Potency result was “inactive”.

Turning to `CSc1nnc(C(C)(C)C)c(=O)[nH]1`, the Potency result was “inactive”.

For the compound `CCC(O)CO` (stereo not given), the Potency entry was “inactive”.

For the compound `C=C1C(CCl)(CCl)C2(Cl)C(Cl)C(Cl)C1(Cl)C2(Cl)Cl` (stereo not given), the Potency was 54.3 µM (active).

`NCc1cccc(C2CCN(C(=O)c3ccc(C#Cc4ccccc4F)o3)CC2)c1`: the Potency is 49 µM (active).

With `Cc1cc(C)c(O)c(C(C)(C)C)c1`, the Potency is 24.5 µM (active).

For the compound `O=C1CCC/C=C\CCCCCCCCCC1`, the Potency entry was “inactive”.

Consider `Oc1cccc2c(O)cccc12`, for which the Potency result was “inactive”.

For the compound `CCCCNc1ccc(NCCCC)c2c1C(=O)c1ccccc1C2=O`, the activity change is 0.143% [at 15.8 µM, hits give high values].

Regarding `CCCCCc1ccc(O)cc1`, the Potency was 38.9 µM (active).

For `CC(C)c1ccc2sc3ccccc3c(=O)c2c1`, the Potency entry is “inactive”.

Consider `O=C1c2ccccc2C(=O)c2c(Cl)cccc21`, for which the Potency entry is “inactive”.

Take `CCc1c(C)cc(N)c(CC)c1N`: the Potency result was “inactive”.

Regarding `CN(C[C@@H](CC[N+]12CCC(C3CCCCC3)(CC1)CC2)c1ccc(Cl)c(Cl)c1)C(=O)c1cc(C(F)(F)F)cc(C(F)(F)F)c1`, the Potency was 24.5 µM (active).

`Clc1cccc(Cl)n1`: the Potency result is “inactive”.

For `C/C=C/C(=O)OCC(C)C`, the Potency result is “inactive”.

Consider `CC1(C)[C@H]2CC[C@]1(C)C(=O)C2`, for which the Potency result is “inactive”.

Turning to `CCCCCCCCc1ccc(Nc2ccc(CCCCCCCC)cc2)cc1`, the Potency result is “inactive”.

Regarding `CCCCCN=C(N)N/N=C/c1c[nH]c2ccc(OC)cc12`, the Potency is 6.74 µM (active).

Take `CCOC=C(C(=O)OCC)C(=O)OCC`: the Potency result is “inactive”.

Take `CCOC(=O)OC(=O)OCC`: the Potency result is “inactive”.

As for `O=[N+]([O-])c1ccc(O)c2ncccc12`, the Potency result was “inactive”.

Consider `Nc1ccc2c(S(=O)(=O)O)cccc2c1S(=O)(=O)O`, for which the Potency entry was “inactive”.

For the compound `Nc1cc([N+](=O)[O-])ccc1Cl`, the Potency entry was “inactive”.

On to `O=C1CCC(=O)N1`, for which the Potency result is “inactive”.

On to `C=C(C)C1CCC(C)CC1O` (stereo not given), for which the Potency result is “inactive”.

For `O=C(CCN1CCC(c2ccccc2)C1)c1ccc2c(c1)OCCO2` (stereo not given), the Potency entry is “inactive”.

`CCCCCCCCCCCCCCCCC(C(=O)O)C(O)(CC(=O)O)C(=O)O` (stereo not given): the Potency entry was “inactive”.

For `O=C1OCc2ccccc21`, the Potency result is “inactive”.

In the case of `Cc1ccc2sc3cccc(C)c3c2c1`, the Potency entry was “inactive”.

For the compound `CC/C(=C(/c1ccc(O)cc1)c1ccc(OCCN(C)C)cc1)c1ccccc1`, the Potency was 25.7 µM (active).

For `Oc1ccc(Cl)cc1C1CCCC1`, the Potency is 54.9 µM (active).

Take `COc1cccc(-c2ccc(/C=C\CN3CCCCCC3)cc2Cl)c1`: the Potency is 48.7 µM (active).

For `CCN(CC)c1ccc2c(c1)Oc1cc(N(CC)CC)ccc1C21OC(=O)c2ccccc21`, the Potency is 19 µM (active).

As to `CC(C=O)c1ccccc1` (stereo not given), the Potency entry is “inactive”.

For `CCN(CC)c1ccc(C=O)cc1`, the Potency entry is “inactive”.
